# L3MBTL1 block: qHTS Assay for the Inhibitors of L3MBTL1; AlphaScreen L3MBTL1–H3K9me1 peptide binding; Potency, µM (top dose mostly 57.1 µM), inactives show at the highest dose activity, negative = inhibition, usual class: inhibitors; hit rate 0.66% among 230,000; note: % is set by controls: 0 for no effect and ±100 for the full control effect; nearly all actives have a fitted effect of over 60% in size
#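 Displacement of a biotinylated histone H3(1-15) peptide monomethylated at Lys9 (75 nM) from L3MBTL1 (50 nM) was measured by AlphaScreen after a 30 min room-temperature compound incubation; cefsulodin titration served as intraplate control.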
# BAZ2B block: qHTS Assay for Inhibitors of BAZ2B; Bromodomain adjacent to zinc finger domain protein 2B (Homo sapiens), Q9UIF8; AlphaScreen BAZ2B-H3K14Ac peptide displacement; Potency, µM (titrated, usually from 114 µM), for inactives: top-dose activity change, negative = inhibition, most hits filed as inhibitors; hit rate 4.4% among 360,000; note: % is set by controls: 0 for no effect and ±100 for the full control effect; nearly all actives have a fitted effect of over 60% in size
#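 BAZ2B (50 nM) with biotin-H3(5-23)K14Ac peptide (50 nM) in PBS pH 7.4, 0.01% Tween-20, preformed 30 min, then compound 30 min at room temperature; top concentration 110uM. AlphaScreen streptavidin donor/nickel chelate acceptor beads (10 ug/mL final), 20 min dark, signal read.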
# G9a block: qHTS Assay for Inhibitors of Histone Lysine Methyltransferase G9a; G9a H3K9 monomethylation, AlphaScreen, 2 h; Histone-lysine N-methyltransferase EHMT2 (Homo sapiens), Q96KQ7; Potency, µM (doses to about 102 µM), inactives show top-dose activity, negative = inhibition, hits mostly inhibitors; hit rate 8.8% among 350,000; AID 504332, 2011; note: % is set by controls: 0 for no effect and ±100 for the full control effect; nearly all actives have a fitted effect of over 75% in size
# Target sequence (Q96KQ7 913-1193 limits assumed): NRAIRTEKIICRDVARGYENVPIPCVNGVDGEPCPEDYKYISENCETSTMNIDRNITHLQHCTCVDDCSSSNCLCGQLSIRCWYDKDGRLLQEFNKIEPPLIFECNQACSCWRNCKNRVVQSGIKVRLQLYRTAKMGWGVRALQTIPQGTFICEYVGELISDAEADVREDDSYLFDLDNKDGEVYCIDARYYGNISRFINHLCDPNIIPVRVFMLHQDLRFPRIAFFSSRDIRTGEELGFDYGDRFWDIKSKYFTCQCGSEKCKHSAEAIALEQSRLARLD
#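 Methyltransferase reactions run at room temperature for 2 h (20 nM enzyme, 500 nM biotin-H3K9 peptide, 20 uM SAM) after a 15 min compound preincubation; product detected by AlphaScreen beads and anti-H3K9me1 antibody.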
# HP1b chromo inh: HTS for Inhibitors of HP1-beta Chromodomain Interactions with Methylated Histone Tails; Chromobox protein homolog 1 (Homo sapiens), P83916; AlphaScreen HP1-beta / biotin-H3K9me3 peptide binding; Potency, µM (series often up to 114 µM), for the others: top-dose activity change, negative = inhibition, hits mostly inhibitors; hit rate 0.56% among 390,000; AID 540317, 2011; note: nearly all actives have a fitted effect of over 70% in size
# Target sequence (P83916 whole entry, looked up): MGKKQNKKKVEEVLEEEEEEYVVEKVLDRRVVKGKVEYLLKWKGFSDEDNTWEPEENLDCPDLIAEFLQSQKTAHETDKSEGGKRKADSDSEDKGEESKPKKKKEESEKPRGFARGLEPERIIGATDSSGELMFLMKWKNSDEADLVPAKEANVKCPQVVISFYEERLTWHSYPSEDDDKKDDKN
#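 HP1-beta protein (50 nM final) preincubated 30 min at room temperature with biotinylated H3(1-18)K9me3 peptide (50 nM) in PBS pH 7.4, 0.01% Tween-20, then compound added for 30 min. AlphaScreen streptavidin donor/nickel chelate acceptor beads (10 ug/mL final), 30 min dark, luminescence read.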
# JMJD2A Tudor inh: qHTS Assay for Inhibitors of JMJD2A-Tudor Domain; Lysine-specific demethylase 4A (Homo sapiens), O75164; AlphaScreen JMJD2A-Tudor / H3K4me3 peptide binding; Potency, µM (series often up to 114 µM), for inactives: at the top dose activity change, negative = inhibition, most hits filed as inhibitors; hit rate 4.4% among 390,000; AID 504339, 2011; note: % is set by controls: 0 for no effect and ±100 for the full control effect; nearly all actives have a fitted effect of over 50% in size
# * hit, by the source's call; ? = inconclusive; / = not tested or not shown; ! = a repeat was not active; [ ] = remark or other dose. In the library only some 11% were active in any assay of this set; here they are far more common. Calls come from the whole dose curve; as a rule, active = well fitted inhibition curve with a large enough effect; inconclusive = small, poorly fitted or top-dose-only effect; inactive = no such curve, though single readings can be large or run the other way. Potency is the fitted concentration of half-maximal effect.
SMILES,L3MBTL1 block,BAZ2B block,G9a block,HP1b chromo inh,JMJD2A Tudor inh
Cc1[nH]n(-c2ccc(Br)cc2)c(=O)c1/C=N/NC(=O)c1ccccc1,-1%,32µM*,?,38%,79µM*
O=c1nccc(SCc2ccc(Cl)cc2Cl)[nH]1,/,2%,12%,38%,-6%
Nc1nnnn1/N=C/c1ccccc1OCc1ccc(Cl)cc1,-5%,-1%,-7%[59 µM],24%,-9%
COc1ccc(C2(O)CN(c3ccccc3)C3=[N+]2CCS3)cc1OC (centres undefined),-28%,71µM*,-19%,28%,-4%
CCC(C)(C)c1ccc(Oc2ccc(N)cc2)cc1,-26%,?,40µM*,?,56µM*
CC(=O)c1cccc(NCC(=O)c2ccc(C)c([N+](=O)[O-])c2)c1,/,-21%,35µM*,74%,-28%
CCOc1ccc(CCNC(=O)c2cc3c(-c4ccccc4F)nn(C)c3s2)cc1OCC,/,/,-11%[59 µM],19%,-23%
O=[N+]([O-])c1ccc(OCCN2CCNCC2)cc1,16%,50µM*,/,?,25µM*
O=C(CCCn1c(=S)[nH]c2ccc(Br)cc2c1=O)NCC1CCCO1 (centres undefined),-6%,-33%,40µM*,57%,-22%
COc1cc(/C=C2/NC(=O)N(CC(=O)Nc3cccc(C)c3)C2=O)ccc1OCC(N)=O,-1%,-17%,20%,?,20µM*
CCc1ccccc1NC(=O)CCCSc1nc2ccccc2s1,10%,-5%,2%[59 µM],20%,-8%
COc1ccc(NC(=O)CN2CCN(C3c4ccccc4-c4ccccc43)CC2)c(OC)c1,7%,?,45µM*,-18%,?
COc1ccc(C(=O)/C=C(\C)Nc2ccc3c(c2)OCO3)cc1,-7%,50µM*,71µM*,?,28µM*
CC1CC(C)CN(CCOc2cccc(Cl)c2Cl)C1 (centres undefined),2%,?,13µM*,?,79µM*
COc1ccc(-c2cc(=O)oc3cc(OC(C)C(=O)O)ccc23)cc1 (centres undefined),4%,-39%,-5%[59 µM],17%,-21%
COC(=O)COc1ccc(C(C2C(=O)CC(C)(C)CC2=O)C2C(=O)CC(C)(C)CC2=O)cc1,/,12%,32µM*,52%,13%
CC1=C(/C=C/C(=C/C=C/C(C)=C/C(=O)O)c2ccc(C)cc2)C(C)(C)CCC1,/,/,22µM*,/,/
COc1cc(/C=C2\SC(=S)N(NC(=O)c3ccccc3OC)C2=O)ccc1O,/,20µM*,16µM*,25µM*,?
COC(=O)/C=C/c1ccccc1S(=O)(=O)N(Cc1ccccc1)Cc1ccco1,/,50µM*,9%[12.7 µM],22%,56µM*!
COc1ccc(OC)c2c1C(=O)c1ccccc1C2=O,-9%,-1%,-3%[59 µM],12%,-12%
Cn1c(=O)n(-c2ccc(F)c(Cl)c2)c(=O)c2sc3ccccc3c21,/,?,-28%[59 µM],23%,-7%
O=C(Nc1ccc(Cl)cc1)c1cc2c(-c3ccccc3)nn(-c3ccccc3)c2s1,/,5%[57.1 µM],8%[59 µM],35%,0%
CCOC(=O)c1cc(C#N)c(SC(C)C(=O)NC2CCCCC2)nc1C (centres undefined),7%,13%,-3%[59 µM],43%,-8%
CC(=O)c1cccc(Nc2cc(C)nc3nc(-c4ccccc4C)nn23)c1,/,-9%,0%[59 µM],26%,-19%
CN(C)CCN1C(=O)c2oc3ccc(F)cc3c(=O)c2C1c1ccncc1 (centres undefined),2%,5%,-14%[59 µM],28%,3%
SMILES,L3MBTL1 block,BAZ2B block,G9a block,HP1b chromo inh,JMJD2A Tudor inh
C[C@H](NC(=O)c1nc[nH]c1C(=O)N1CCNCC1)C(=O)OCc1ccccc1,3%,56µM*,-7%[2.33 µM],9%,35µM*
O=C(O)c1ccc(-n2cc(-c3cc4ccccc4oc3=O)[nH]c2=S)cc1,/,3%,73%,-15%,1.3µM*
CC1CC(C)CN(S(=O)(=O)N2CCC(C(=O)NCCc3ccccc3)CC2)C1 (centres undefined),/,-14%[57.1 µM],17%,48%,1%
O=S(=O)(c1ccc(F)cc1)N1CCN(Cc2cc3c(cc2Br)OCCO3)CC1,-6%,1%,17%[2.33 µM],47%,-2%
COc1ccc2[nH]cc(CCNC(=O)COc3cc(C)cc4oc(=O)cc(C)c34)c2c1,/,-4%,-13%[12.7 µM],26%,-15%
Cc1ccc(CNC(=O)CN2C(=O)CSc3ccc(S(=O)(=O)N4CCCC4)cc32)cc1,/,-24%,2%[59 µM],39%,-11%
COc1ccc2c(c1)c1c(c(=O)n(CCc3ccccc3)c(=O)n1Cc1cccc(F)c1)n2C,/,5%,4%[59 µM],39%,10%
CCC(C)NC(=O)C1CCN(CCCc2ccccc2)CC1 (centres undefined),6%,50µM*,14µM*,-28%,10µM*
COc1ccc(NC(=O)C(C)n2nc(-c3ccc(C)c(C)c3)ccc2=O)cc1OC (centres undefined),/,-35%,-18%[59 µM],40%,-13%
Cc1ccc(OCCCC(=O)Nc2cc(S(=O)(=O)N3CCOCC3)ccc2N2CCOCC2)cc1,-7%,-5%,56µM*,1%,-18%
COc1cc(/C=C2\SC(=S)N(N3CCOCC3)C2=O)cc(OC)c1OC,23%,12%,13µM*,10%,-19%
CC(=O)c1c(C)[nH]c(C(=O)N2CCCCCC2)c1C,-7%,50µM*,35%[0.501 µM],?,-35%[11.4 µM]
O=c1[nH]c(CN2CCN(c3ccccc3Cl)CC2)nc2ccsc12,1%,-33%,?,57%,-22%
O=C(COC(=O)[C@H](Cc1c[nH]c2ccccc12)NC(=O)c1ccc(Cl)cc1)Nc1ccc2c(c1)OCO2,/,56µM*,?,-13%,?
Cc1ccc(-c2c(CN3CCN(c4cc(Cl)ccc4C)CC3)csc2C)cc1,/,?,-34%[59 µM],31%,-23%
COC(=O)c1sccc1S(=O)(=O)N(CC(=O)NCc1ccc(F)cc1)c1ccc(Cl)cc1,/,-4%,24%[59 µM],-12%,-23%
Cc1ccc2nc(NC(=O)CN(C)S(=O)(=O)c3ccc(Br)s3)sc2c1,/,-23%,-5%[12.7 µM],19%,-23%
CN1CCO/C1=C(\C(Cl)=C(Cl)Cl)[N+](=O)[O-],21%,50µM*,20µM*,23%,56µM*
C/C(CCC(C)C)=N\NC(=S)Nc1cc(S(=O)(=O)N2CCOCC2)ccc1N1CCOCC1,-1%,-32%,25µM*,-22%,-36%
COC(=O)c1sc(NC(=S)NNC(=O)c2c(Br)c(C)nn2C)c(C(=O)OC)c1C,/,25µM*,/,-19%,50µM*
COC(=O)c1cc(-c2ccc(C)o2)nc2ccccc12,-16%,?,?,?,?
O=C(NCCS(=O)(=O)N1CCN(c2cccc(Cl)c2)CC1)C(c1ccccc1)c1ccccc1,/,-3%,7%[59 µM],25%[57 µM],-1%
Clc1ccccc1-c1nnc2sc(-c3cccs3)nn12,-4%,6%,35µM*,-14%,-21%
CN(C)c1ccc(-n2c(CCC(=O)O)ccc2-c2ccccc2)cc1,/,28µM*,11µM*,?,50µM*

# Source: PubChem
